This is a sample that favours compounds with a hit; in the whole collection about 1.3% have one here.
NCOA3 inh: SRC3 coactivator transcriptional activity inhibitors, primary screen, cell-based, luminescence; Nuclear receptor coactivator 3 (Homo sapiens), Q9Y6Q9; HEK293 GAL4-SRC3 luciferase reporter; inhibition, % at 3.6 µM; hit rate 0.17% among 360,000;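 active = inhibition above a per-campaign cutoff, the mean of all compounds plus 3 SD, cut at about 60% in these data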;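 note: higher means less SRC3-driven luciferase light from the GAL4 reporter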
NR5A2 inv ag: LRH-1 (NR5A2) inverse agonists, primary screen, cell-based, luminescence, HEK293T, StAR-luciferase reporter | inhibition, % at 3.6 µM | LRH-1 transfected, 24 h | Nuclear receptor subfamily 5 group A member 2 (Homo sapiens), O00482 | hit rate 0.13% among 360,000;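 active = inhibition above the mean inhibition of all tested compounds plus 3 SD, cut at about 73% in these data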
NCOA1 inh: SRC1 coactivator transcriptional activity inhibitors, primary screen, cell-based, luminescence; Nuclear receptor coactivator 1 (Homo sapiens), Q15788; HEK293 GAL4-SRC1 luciferase reporter; inhibition, % at 3.6 µM; hit rate 0.12% among 360,000; AID 588354, 2011;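 active = inhibition above the campaign mean plus 3 SD, with each screening campaign given its own cutoff, cut at about 60% in these data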
Gli-Sufu antag: Gli-Sufu pathway antagonists, primary screen, luciferase luminescence, Sufu-KO-LIGHT cells, uHTS; AID 588413, 2011; hit rate 0.74% among 340,000; Sufu-KO-LIGHT fibroblasts, Gli luciferase reporter luminescence; inhibition, % at 5 µM;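 active = inhibition above about 55%, limit read from the data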
NR2F2 inh: NR2F2 transcriptional activity inhibitors, primary screen, cell-based, luciferase reporter, HEK293T, luminescence; inhibition, % at 8.6 µM; HEK293T NGFI-A luciferase reporter; hit rate 0.7% among 370,000;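 active = inhibition above a per-plate cutoff, mean inhibition of test wells between control levels plus 3 SD, cut at about 38% in these data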;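 note: cells cotransfected with COUP-TFII expression vector driving the NGFI-A reporter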
Target sequence (P24468 whole entry, looked up): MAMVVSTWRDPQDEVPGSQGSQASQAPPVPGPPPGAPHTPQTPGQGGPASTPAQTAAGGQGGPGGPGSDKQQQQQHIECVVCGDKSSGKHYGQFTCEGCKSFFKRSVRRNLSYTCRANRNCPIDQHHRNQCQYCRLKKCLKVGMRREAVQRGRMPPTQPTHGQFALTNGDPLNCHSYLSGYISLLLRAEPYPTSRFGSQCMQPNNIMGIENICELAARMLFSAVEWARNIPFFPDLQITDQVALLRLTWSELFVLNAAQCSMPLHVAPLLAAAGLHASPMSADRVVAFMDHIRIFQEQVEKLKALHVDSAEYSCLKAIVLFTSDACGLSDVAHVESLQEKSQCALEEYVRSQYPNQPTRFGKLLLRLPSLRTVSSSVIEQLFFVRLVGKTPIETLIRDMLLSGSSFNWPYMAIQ
SRC2 inh: inhibition of GAL4-SRC2 driven luciferase reporter, primary screen, SRC2 inhibitor project, cell-based, luminescence; HEK293 GAL4-SRC2 luciferase reporter; inhibition, % at 9 µM; hit rate 0.17% among 370,000; AID 651957, 2012;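 active = inhibition above the mean inhibition of all tested compounds plus 3 SD, set per campaign, cut at about 52% in these data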
Gli-Sufu confirm: Gli-SUFU pathway antagonists, confirmation, single concentration, luciferase luminescence, Sufu-KO-LIGHT cells. shares compounds with Gli-Sufu antag. Gli luciferase reporter. inhibition, % at 5 µM. hit rate 40% among 2,500;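 active = mean inhibition at 5 µM reaching about 45%, limit read from the data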
SufuKO cytotox: cytotoxicity in Sufu-KO-LIGHT cells, confirmation, cytotoxicity control for Gli-SUFU antagonist project, cell-based, ATP luminescence, single concentration; cytotoxicity, % at 5 µM; shares compounds with Gli-Sufu antag; hit rate 32% among 2,500;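 active = mean cytotoxicity at 5 µM above about 25%, limit read from the data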;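 note: cells exposed to compound overnight for roughly 16 to 18 hours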
Wnt3a cs: Wnt3a reporter signal inhibition, confirmation, counter-screen for Gli-SUFU antagonist project, Wnt-LIGHT cells, luminescence, single concentration; inhibition, % at 6.25 µM; Wnt3a-driven luciferase reporter; AID 651995, 2013; shares compounds with Gli-Sufu antag; hit rate 20% among 2,500;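 active = mean inhibition above about 25%, limit read from the data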
Numbers stand for hits; 0 = inactive; - = no result shown.

SMILES	NCOA3 inh	NR5A2 inv ag	NCOA1 inh	Gli-Sufu antag	NR2F2 inh	SRC2 inh	Gli-Sufu confirm	SufuKO cytotox	Wnt3a cs
CCN(CC)C(=O)CNc1nnnn1-c1ccccc1	-	-	-	-	0	0	-	-	-
N#CCC[C@H]1CC[C@]2(CCCN(Cc3ccc(Br)cc3)C2)O1	-	-	-	-	0	0	-	-	-
C=CCCN(C(CC(C)C)C(=O)OC)S(=O)(=O)c1cc(Br)ccc1Br (centres undefined)	0	0	0	0	0	0	0	0	0
COc1ccc(Cl)cc1NC(=O)CCc1nnc2ccc(N3CCN(C)CC3)nn12	0	0	0	60	0	0	0	0	0
CCOC(=O)C1(CCOc2ccccc2)CCN(Cc2nccn2CC)CC1	0	0	0	0	0	0	-	-	-
O=C(Nc1ccc2oc(-c3ccncc3)nc2c1)c1ccccc1F	0	0	0	0	0	0	-	-	-
O=C(CNS(=O)(=O)c1cccc2ccccc12)N1CCN(c2ncccn2)CC1	-	-	-	-	0	0	-	-	-
COC(=O)CC[C@@H](/C=C/C(=O)OC(C)(C)C)Sc1ccc(C(C)(C)C)cc1	-	-	-	-	0	0	-	-	-
O=C(Nc1ccc(F)cc1Cl)C1CCCN1S(=O)(=O)c1cccc2cccnc12 (centres undefined)	-	-	-	-	0	0	-	-	-
Cc1csc(NC(=O)c2cc3c(s2)CCC3)n1	0	0	0	62	0	0	0	0	0
O=C(OCC(=O)N1CCCC1)c1cc(=O)c2ccccc2o1	0	0	0	0	0	0	0	0	0
CCOC(=O)[C@]12CCCCC/C=C\1N(CCc1ccc(Cl)cc1)C(=O)[C@H]2CC(=O)N1CCC(c2ccccc2)CC1	-	-	-	-	0	0	-	-	-
Cc1cc(C)n2nc(SCC3COc4ccccc4O3)nc2n1 (centres undefined)	0	0	0	99	0	0	0	0	0
CN1CCN(CC(=O)Nc2nc3c(s2)CCCC3)CC1	0	0	0	0	0	0	-	-	-
Cn1c(=O)[nH]c(=O)c2c1ncn2CCN1CCOCC1	0	0	0	92	0	0	0	0	0
c1ccc(-c2nnc(N3CCN(c4ccccn4)CC3)c3ccccc23)cc1	0	0	0	60.7	0	0	0	0	0
COCCN(C(=O)COC(=O)C1CCC(C(C)(C)C)CC1)c1c(N)n(Cc2ccccc2)c(=O)[nH]c1=O (centres undefined)	0	0	0	72	0	0	81	28	0
CCCCN(CC)Cc1ccc(CNC(=S)Nc2c(C)cc(C)cc2C)o1	0	0	0	0	0	0	-	-	-
S=c1[nH]nc(-c2cc(-c3ccccc3)n[nH]2)n1N=Cc1c[nH]c2ccccc12	-	-	-	-	0	0	-	-	-
O=C([C@@H]1C[C@H]1c1ccccc1)N1CC[C@H]2[C@H](CCCN2Cc2ccc(F)cc2)C1	-	-	-	-	0	0	-	-	-
Cc1ccc(NC(=O)CCN2CCN(C/C=C/c3ccccc3)CC2)cc1	0	0	0	0	0	0	-	-	-
CCOCC(=O)Nc1cc([N+](=O)[O-])ccc1C	0	0	0	91	0	0	0	0	0

Compound activity from PubChem.
